Measurements: ChEMBL document CHEMBL1961873, “Compounds: GSK PKIS; Assays: Nanosyn kinase panel” (2012)

What was measured:
[1] = molecular target: Mitogen-activated protein kinase kinase kinase kinase 4 (Homo sapiens) (UniProt O95819); settings: at 1 µM;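 note: reported figure is an averaged inhibition value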
[2] = molecular target: Dual specificity mitogen-activated protein kinase kinase 1 (Homo sapiens) (UniProt Q02750); settings: at 0.1 µM
[3] = molecular target: Dual specificity mitogen-activated protein kinase kinase 1 (Homo sapiens) (UniProt Q02750); settings: at 1 µM
[4] = molecular target: Misshapen-like kinase 1 (Homo sapiens) (UniProt Q8N4C8); settings: at 0.1 µM
Chain of Misshapen-like kinase 1 (Homo sapiens) (Q8N4C8 whole entry, looked up): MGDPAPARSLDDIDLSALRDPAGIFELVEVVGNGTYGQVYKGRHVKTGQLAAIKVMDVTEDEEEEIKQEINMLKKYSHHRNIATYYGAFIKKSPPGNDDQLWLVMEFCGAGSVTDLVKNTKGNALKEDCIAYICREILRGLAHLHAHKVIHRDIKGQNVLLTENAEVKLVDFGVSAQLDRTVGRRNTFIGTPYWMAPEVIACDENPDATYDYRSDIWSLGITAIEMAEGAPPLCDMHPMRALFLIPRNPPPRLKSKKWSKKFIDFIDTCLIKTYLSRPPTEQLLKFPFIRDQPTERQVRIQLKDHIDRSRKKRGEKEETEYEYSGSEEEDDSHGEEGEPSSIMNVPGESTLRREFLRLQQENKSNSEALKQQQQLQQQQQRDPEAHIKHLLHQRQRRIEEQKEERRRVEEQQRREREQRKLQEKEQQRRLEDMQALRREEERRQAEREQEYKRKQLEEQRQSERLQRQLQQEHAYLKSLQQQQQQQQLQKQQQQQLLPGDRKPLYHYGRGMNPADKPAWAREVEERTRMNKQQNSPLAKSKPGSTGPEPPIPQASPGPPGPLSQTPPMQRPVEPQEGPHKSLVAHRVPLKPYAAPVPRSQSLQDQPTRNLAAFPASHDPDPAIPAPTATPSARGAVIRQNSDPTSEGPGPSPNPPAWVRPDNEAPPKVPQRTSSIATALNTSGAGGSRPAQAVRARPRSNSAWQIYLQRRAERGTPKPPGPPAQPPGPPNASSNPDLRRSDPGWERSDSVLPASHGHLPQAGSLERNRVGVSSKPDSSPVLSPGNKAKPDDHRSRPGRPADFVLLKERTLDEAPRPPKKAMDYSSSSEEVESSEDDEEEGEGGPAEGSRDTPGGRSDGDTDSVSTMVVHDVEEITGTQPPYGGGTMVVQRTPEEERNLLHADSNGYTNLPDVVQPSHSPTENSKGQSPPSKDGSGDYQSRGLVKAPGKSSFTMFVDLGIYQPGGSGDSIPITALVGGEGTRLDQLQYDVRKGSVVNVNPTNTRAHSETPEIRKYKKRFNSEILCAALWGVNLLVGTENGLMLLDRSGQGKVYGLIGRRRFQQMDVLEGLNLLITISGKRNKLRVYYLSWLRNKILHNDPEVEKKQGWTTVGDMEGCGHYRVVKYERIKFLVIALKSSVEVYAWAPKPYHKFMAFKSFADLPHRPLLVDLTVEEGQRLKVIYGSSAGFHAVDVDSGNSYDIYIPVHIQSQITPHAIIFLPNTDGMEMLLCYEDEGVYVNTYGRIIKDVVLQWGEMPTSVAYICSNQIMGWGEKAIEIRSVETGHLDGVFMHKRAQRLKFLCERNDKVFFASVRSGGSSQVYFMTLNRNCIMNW

[5] = molecular target: Misshapen-like kinase 1 (Homo sapiens) (UniProt Q8N4C8); settings: at 1 µM
[6] = molecular target: T1, Serine/threonine-protein kinase 4 (Homo sapiens) (UniProt Q13043); settings: at 0.1 µM
T1 sequence (whole entry): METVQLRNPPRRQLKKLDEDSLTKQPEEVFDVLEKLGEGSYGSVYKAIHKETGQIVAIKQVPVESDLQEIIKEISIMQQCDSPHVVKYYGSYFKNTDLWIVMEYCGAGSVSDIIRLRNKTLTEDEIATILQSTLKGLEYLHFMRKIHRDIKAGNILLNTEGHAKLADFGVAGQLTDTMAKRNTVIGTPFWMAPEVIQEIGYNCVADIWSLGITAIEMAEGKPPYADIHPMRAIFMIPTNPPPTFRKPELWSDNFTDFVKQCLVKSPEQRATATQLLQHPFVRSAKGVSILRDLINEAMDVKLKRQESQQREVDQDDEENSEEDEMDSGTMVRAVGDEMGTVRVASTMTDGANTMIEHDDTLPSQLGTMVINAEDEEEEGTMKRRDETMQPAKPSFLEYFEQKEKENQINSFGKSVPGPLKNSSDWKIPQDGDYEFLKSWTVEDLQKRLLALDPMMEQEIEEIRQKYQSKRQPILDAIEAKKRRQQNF

[7] = molecular target: T1, Serine/threonine-protein kinase 4 (Homo sapiens); settings: at 1 µM
[8] = molecular target: T2, Serine/threonine-protein kinase 3 (Homo sapiens) (UniProt Q13188); settings: at 0.1 µM
T2 sequence (whole entry): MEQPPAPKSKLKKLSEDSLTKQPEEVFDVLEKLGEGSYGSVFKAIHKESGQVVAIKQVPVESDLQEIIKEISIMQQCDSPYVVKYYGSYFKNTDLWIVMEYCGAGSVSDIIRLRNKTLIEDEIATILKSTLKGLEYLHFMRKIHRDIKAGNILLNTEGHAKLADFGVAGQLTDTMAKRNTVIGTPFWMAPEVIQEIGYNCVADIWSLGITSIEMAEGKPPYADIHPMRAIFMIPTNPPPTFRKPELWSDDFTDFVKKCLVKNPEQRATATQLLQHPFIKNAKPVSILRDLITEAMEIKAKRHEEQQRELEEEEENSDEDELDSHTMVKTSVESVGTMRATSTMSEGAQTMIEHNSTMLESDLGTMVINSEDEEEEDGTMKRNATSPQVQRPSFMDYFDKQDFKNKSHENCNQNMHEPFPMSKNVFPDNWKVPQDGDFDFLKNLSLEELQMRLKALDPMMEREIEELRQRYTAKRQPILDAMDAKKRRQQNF

[9] = molecular target: T2, Serine/threonine-protein kinase 3 (Homo sapiens); settings: at 1 µM
[10] = molecular target: Serine/threonine-protein kinase 26 (Homo sapiens) (UniProt Q9P289); settings: at 0.1 µM
Chain of Serine/threonine-protein kinase 26 (Homo sapiens) (Q9P289 2-416 limits assumed): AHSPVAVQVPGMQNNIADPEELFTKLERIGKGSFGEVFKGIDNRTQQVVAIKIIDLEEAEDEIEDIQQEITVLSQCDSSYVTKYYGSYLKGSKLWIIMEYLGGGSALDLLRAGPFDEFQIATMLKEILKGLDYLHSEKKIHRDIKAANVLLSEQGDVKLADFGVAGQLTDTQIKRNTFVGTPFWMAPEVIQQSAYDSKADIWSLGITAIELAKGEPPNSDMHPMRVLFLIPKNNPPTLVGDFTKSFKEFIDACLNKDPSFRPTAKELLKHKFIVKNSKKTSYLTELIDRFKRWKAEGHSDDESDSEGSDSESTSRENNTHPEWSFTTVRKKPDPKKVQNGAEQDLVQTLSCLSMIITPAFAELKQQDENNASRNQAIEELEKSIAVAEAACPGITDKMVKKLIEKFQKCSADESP

[11] = molecular target: Serine/threonine-protein kinase 26 (Homo sapiens) (UniProt Q9P289); settings: at 1 µM
[12] = molecular target: Serine/threonine-protein kinase PAK 1 (Homo sapiens) (UniProt Q13153); settings: at 0.1 µM
Chain of Serine/threonine-protein kinase PAK 1 (Homo sapiens) (Q13153 whole entry): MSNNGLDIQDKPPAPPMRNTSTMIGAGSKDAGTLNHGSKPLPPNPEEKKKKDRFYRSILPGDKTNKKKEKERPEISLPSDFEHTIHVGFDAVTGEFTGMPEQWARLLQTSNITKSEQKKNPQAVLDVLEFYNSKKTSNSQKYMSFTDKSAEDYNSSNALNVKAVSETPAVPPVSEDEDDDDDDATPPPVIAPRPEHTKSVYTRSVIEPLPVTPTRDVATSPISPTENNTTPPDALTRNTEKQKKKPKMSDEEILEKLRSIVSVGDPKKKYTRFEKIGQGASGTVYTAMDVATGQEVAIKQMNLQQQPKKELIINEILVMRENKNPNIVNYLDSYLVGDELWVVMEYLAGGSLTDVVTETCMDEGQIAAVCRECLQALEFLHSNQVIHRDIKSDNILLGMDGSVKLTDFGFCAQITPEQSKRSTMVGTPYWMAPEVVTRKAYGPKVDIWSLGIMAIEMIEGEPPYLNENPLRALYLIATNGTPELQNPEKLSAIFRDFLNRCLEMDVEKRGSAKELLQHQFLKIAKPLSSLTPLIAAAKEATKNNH

[13] = molecular target: Serine/threonine-protein kinase PAK 1 (Homo sapiens) (UniProt Q13153); settings: at 1 µM
[14] = molecular target: Serine/threonine-protein kinase PAK 2 (Homo sapiens) (UniProt Q13177); settings: at 0.1 µM
[15] = molecular target: Serine/threonine-protein kinase PAK 2 (Homo sapiens) (UniProt Q13177); settings: at 1 µM
[16] = molecular target: Serine/threonine-protein kinase PAK 3 (Homo sapiens) (UniProt O75914); settings: at 0.1 µM
Chain of Serine/threonine-protein kinase PAK 3 (Homo sapiens) (O75914 whole entry, looked up): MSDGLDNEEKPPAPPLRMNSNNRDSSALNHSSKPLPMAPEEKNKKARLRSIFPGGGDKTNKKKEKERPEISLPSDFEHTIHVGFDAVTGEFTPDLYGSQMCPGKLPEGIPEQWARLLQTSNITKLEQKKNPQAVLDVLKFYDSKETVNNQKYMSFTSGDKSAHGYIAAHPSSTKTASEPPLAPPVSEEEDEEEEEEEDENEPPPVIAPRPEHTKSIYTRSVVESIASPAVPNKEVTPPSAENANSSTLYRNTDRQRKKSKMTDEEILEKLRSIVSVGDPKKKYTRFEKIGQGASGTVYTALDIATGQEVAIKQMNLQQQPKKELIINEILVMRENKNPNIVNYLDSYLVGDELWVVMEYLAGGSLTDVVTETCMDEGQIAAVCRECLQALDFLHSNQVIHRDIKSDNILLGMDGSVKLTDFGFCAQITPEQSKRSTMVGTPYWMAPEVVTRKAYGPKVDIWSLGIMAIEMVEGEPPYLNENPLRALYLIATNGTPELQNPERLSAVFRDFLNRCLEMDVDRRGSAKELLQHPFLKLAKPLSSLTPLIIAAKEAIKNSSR

[17] = molecular target: Serine/threonine-protein kinase PAK 3 (Homo sapiens) (UniProt O75914); settings: at 1 µM
[18] = molecular target: Serine/threonine-protein kinase PAK 5 (Homo sapiens) (UniProt Q9P286); settings: at 0.1 µM
[19] = molecular target: Serine/threonine-protein kinase PAK 5 (Homo sapiens) (UniProt Q9P286); settings: at 1 µM
[20] = molecular target: Serine/threonine-protein kinase PAK 6 (Homo sapiens) (UniProt Q9NQU5); settings: at 0.1 µM;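 note: mean PAK6 inhibition reported from the GSK PKIS screen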
Chain of Serine/threonine-protein kinase PAK 6 (Homo sapiens) (Q9NQU5 whole entry, looked up): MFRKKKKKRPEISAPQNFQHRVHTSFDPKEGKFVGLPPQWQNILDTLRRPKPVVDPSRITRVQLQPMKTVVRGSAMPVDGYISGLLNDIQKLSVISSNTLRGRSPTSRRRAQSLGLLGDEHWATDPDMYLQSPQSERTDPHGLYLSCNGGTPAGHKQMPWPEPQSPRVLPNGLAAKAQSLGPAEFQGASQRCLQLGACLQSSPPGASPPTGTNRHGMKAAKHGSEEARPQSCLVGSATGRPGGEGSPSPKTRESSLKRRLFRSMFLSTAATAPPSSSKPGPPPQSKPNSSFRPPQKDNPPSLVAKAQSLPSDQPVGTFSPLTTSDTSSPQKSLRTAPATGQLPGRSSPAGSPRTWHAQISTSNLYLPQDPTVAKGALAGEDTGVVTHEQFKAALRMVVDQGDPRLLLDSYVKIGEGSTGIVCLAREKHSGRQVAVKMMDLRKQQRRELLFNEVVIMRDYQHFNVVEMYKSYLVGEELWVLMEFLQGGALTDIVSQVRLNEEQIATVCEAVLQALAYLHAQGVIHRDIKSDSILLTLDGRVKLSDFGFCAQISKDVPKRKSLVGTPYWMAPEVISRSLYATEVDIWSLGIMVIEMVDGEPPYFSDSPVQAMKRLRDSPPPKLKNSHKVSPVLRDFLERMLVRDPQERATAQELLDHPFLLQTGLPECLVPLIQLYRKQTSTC

Chain of Mitogen-activated protein kinase kinase kinase kinase 4 (Homo sapiens) (O95819 2-1239 limits assumed): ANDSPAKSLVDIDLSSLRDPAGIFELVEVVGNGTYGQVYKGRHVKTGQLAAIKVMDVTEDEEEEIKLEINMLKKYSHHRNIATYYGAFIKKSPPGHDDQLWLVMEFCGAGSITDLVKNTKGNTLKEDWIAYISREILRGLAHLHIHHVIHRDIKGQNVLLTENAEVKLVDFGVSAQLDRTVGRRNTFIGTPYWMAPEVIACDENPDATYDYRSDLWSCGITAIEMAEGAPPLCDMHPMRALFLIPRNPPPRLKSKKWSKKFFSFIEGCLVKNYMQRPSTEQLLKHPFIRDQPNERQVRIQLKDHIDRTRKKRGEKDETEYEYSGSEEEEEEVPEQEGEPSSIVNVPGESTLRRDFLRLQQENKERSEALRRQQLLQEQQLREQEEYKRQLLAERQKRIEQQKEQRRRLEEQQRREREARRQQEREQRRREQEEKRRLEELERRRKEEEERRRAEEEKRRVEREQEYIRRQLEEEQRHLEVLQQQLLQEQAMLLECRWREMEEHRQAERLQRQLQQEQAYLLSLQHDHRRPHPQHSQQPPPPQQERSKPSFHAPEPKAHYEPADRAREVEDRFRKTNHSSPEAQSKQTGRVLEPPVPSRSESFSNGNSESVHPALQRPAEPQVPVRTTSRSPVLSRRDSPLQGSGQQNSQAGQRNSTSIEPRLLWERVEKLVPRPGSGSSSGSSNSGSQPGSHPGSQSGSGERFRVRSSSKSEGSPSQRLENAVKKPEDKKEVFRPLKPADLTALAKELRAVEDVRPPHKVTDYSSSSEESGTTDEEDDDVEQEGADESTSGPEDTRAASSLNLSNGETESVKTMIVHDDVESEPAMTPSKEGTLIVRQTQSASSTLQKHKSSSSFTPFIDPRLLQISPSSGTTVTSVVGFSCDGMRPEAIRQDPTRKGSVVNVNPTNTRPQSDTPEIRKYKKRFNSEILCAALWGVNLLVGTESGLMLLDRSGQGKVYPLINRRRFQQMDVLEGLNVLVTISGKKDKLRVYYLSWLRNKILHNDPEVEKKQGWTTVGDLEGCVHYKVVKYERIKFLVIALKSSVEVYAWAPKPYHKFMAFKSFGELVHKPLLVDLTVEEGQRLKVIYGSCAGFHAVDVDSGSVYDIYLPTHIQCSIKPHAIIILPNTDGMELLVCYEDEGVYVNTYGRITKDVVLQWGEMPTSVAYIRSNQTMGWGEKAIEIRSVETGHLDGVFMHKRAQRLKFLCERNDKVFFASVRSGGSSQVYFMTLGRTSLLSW

| SMILES | inhibition [1] | inhibition [2] | inhibition [3] | inhibition [4] | inhibition [5] | inhibition [6] | inhibition [7] | inhibition [8] | inhibition [9] | inhibition [10] | inhibition [11] | inhibition [12] | inhibition [13] | inhibition [14] | inhibition [15] | inhibition [16] | inhibition [17] | inhibition [18] | inhibition [19] | inhibition [20] |
| --- | --- | --- | --- | --- | --- | --- | --- | --- | --- | --- | --- | --- | --- | --- | --- | --- | --- | --- | --- | --- |
| O=C(O[C@H]1CN[C@H](C#Cc2cc3ncnc(Nc4ccc5c(cnn5Cc5ccccc5)c4)c3s2)C1)N1CCOCC1 | 2.37% | -0.35% | -0.55% | -0.37% | 1.62% | 2.4% | 4.54% | 1.56% | 5.49% | 0.75% | 2.02% | 2.28% | 0.73% | -1.9% | -1.35% | -0.09% | 0.69% | -0.12% | -1.71% | 3.43% |
| CS(=O)(=O)Nc1ccc(-c2ccc3c(NC(=O)C4CC4)n[nH]c3c2)cc1 | 34.1% | 3.68% | 2.95% | 6.49% | 20.9% | 4.89% | 11.3% | 5.64% | 9.06% | -0.25% | -2.98% | 3.5% | 5.34% | 1.62% | 1.36% | 3.41% | 4.16% | -0.3% | 0.91% | 0.76% |
| CNC(=O)c1ncccc1Nc1nc(Nc2cc3c(cc2OC)CCCN3C(=O)CN(C)C)nc2[nH]ccc12 | 6.26% | 3.03% | 3.53% | 5.92% | 7.79% | 8.58% | 12.8% | 8.59% | 7.84% | -2.11% | -5.28% | 7.85% | 7.25% | 0.92% | 1.69% | 4.29% | 5.27% | 5.25% | -0.15% | 11.4% |
| Cc1cc(O)cc(C)c1/C=C/c1cncc(C(=O)OC(C)(C)C)c1 | 15.2% | 4.02% | 3.99% | 6.01% | 9.55% | 3.56% | 8.26% | 2.81% | 6.28% | 0.35% | 2.31% | 5.41% | 2.7% | -0.11% | 0.96% | 2.25% | 2.76% | 0.52% | 4.26% | 2.02% |
| CCS(=O)(=O)c1ccc(OC)c(Nc2ncc(-c3cccc(C(C)=O)c3)o2)c1 | 10.2% | 3.55% | 2.6% | 3.09% | 8.97% | 7.14% | 13.3% | 7.18% | 12.6% | -0.19% | 1.58% | 8.45% | 1.48% | 2.47% | 1.36% | -0.54% | 3.98% | 7.26% | 8.72% | 7.53% |
| CS(=O)(=O)CCNCc1ccoc1-c1ccc2ncnc(Nc3ccc(OCc4ccccc4)cc3)c2c1 | 4.29% | 1.46% | 2.49% | 1.28% | 2.65% | 1.95% | 2.79% | 2.37% | 3.29% | -1.84% | -0.88% | -2.84% | -0.82% | -0.75% | -2.34% | -3.57% | -0.05% | -0.34% | 3.51% | -5.6% |
| CN1CCC(n2cnc(-c3ccc(F)cc3)c2-c2ccnc(NCCO)n2)CC1 | 17.5% | 4.13% | 5.25% | 7.76% | 15.8% | 7.06% | 10.4% | 7.55% | 9.48% | -1.24% | 1.34% | 5.86% | 7.1% | 2.03% | 2.52% | 3.99% | 3.76% | 0.7% | 1.35% | 3.38% |
| Cc1nnc(-c2cccc(-c3ccc(C(=O)NCC4CC4)cc3)c2)o1 | 14.1% | 8.77% | 4.7% | 7.95% | 14.7% | 8.49% | 9.93% | 10.6% | 10.4% | -0.42% | 0.39% | 9.41% | 10.5% | 2.54% | 3.86% | 7.07% | 5.35% | 4.12% | 2.3% | 4.58% |
